# According to PubChem BioAssay (Tox21):
# Inconclusive results are not listed. Entries that show only a call come without a potency. Values without a mark were called inactive. The source made the active and inactive calls. Calls follow the shape of the dose curve; as a rule, active = well fitted cell-killing curve with a large enough effect in the repeat runs; inconclusive = weak or mixed curves, or effect the other way; inactive = flat fitted curve, though single readings scatter.
# Assays:
# [1] = cAMP Responsive Elements (CRE) small molecule antagonists, cell-based qHTS assay: qHTS cell viability counter screen (AID 2060913); conditions: CRE-bla HEK293T viability, CellTiter-Glo luminescence, 5 h; series mostly up to 92.4 µM; also: nearly all actives have a fitted effect of over 40% in size; also: potency is read from the fitted curve at half-maximal effect
# Procedure, shortened: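 Cytotoxicity counter screen multiplexed with the CRE-bla antagonist read: HEK293T cells in DMEM with dialyzed FBS and 25 mM HEPES were treated 3 hrs under 0.25 uM final NKH477, then viability measured by CellTiter-Glo luminescence.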
# [2] = cAMP Responsive Elements (CRE) small molecule agonists, cell-based qHTS assay: qHTS cell viability counter screen (AID 2060914); conditions: CRE-bla HEK293T viability, CellTiter-Glo luminescence, 5 h; series mostly up to 92.4 µM; also: nearly all actives have a fitted effect of over 50% in size
# Procedure, shortened: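 Cytotoxicity was measured as ATP luminescence (CellTiter-Glo, 30 min at room temperature) in the same wells as the CRE-bla FRET read-out. HEK293T CRE-bla cells had 3 h compound exposure at 37C/5% CO2.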
Compound,Potency [1],Potency [2],"viability change, negative = cytotoxic [1]","activity change, negative = cytotoxicity [2]"
COP(=S)(Oc1cc(Cl)c(Br)cc1Cl)c1ccccc1 (stereo unspecified),inactive,inactive,,
CCCCCl,inactive,inactive,,
O=C(O)C(F)(F)C(F)(F)C(F)(F)C(F)(F)C(F)(F)C(F)(F)C(F)(F)C(F)(F)F,inactive,inactive,,
CC(O)(CS(=O)(=O)c1ccc(F)cc1)C(=O)Nc1ccc(C#N)c(C(F)(F)F)c1 (stereo unspecified),inactive,inactive,,
Cl/C=C\CCl,inactive,inactive,,
C/C=C/CC#N,inactive,inactive,,
Oc1cc(Cl)cc(Cl)c1,inactive,inactive,,
O.O.O.O.O.O.O=S(=O)([O-])[O-].[Ni+2],inactive,inactive,,
CN1CC[C@]23c4c5ccc(O)c4O[C@H]2[C@@H](O)C=C[C@H]3[C@H]1C5,inactive,inactive,,
O=C(NC(O)C(Cl)(Cl)Cl)NC(O)C(Cl)(Cl)Cl (stereo unspecified),inactive,inactive,,
Cc1ccc2c(c1)C1CN(C)CCC1N2 (stereo unspecified),,,-0.367% [at 18.9 µM],-0.524% [at 18.9 µM]
Cc1c(Cl)c(=O)oc2cc(OP(=O)(OCCCl)OCCCl)ccc12,inactive,inactive,,
COc1cccc(C(=O)CCN[C@@H](C)[C@H](O)c2ccccc2)c1,inactive,inactive,,
CCOP(=O)(Sc1ccccc1)Sc1ccccc1,inactive,inactive,,
CC(C)c1c(CN(C)C(C)Cc2ccccc2)n(C)n(-c2ccccc2)c1=O (stereo unspecified),inactive,inactive,,
COC12CC[C@@]3(C[C@@H]1C(C)(O)C(C)(C)C)[C@H]1Cc4ccc(O)c5c4[C@@]3(CCN1CC1CC1)[C@H]2O5 (stereo partly specified),60.7 µM (active),inactive,,
N#Cc1ccccc1N,inactive,inactive,,
C=C1C[C@@H]2[C@H](CC[C@]3(C)C(=O)CC[C@@H]23)[C@@]2(C)C=CC(=O)C=C12,inactive,inactive,,
C=CCOC(N)=O,inactive,inactive,,
CCCCC(CC)COC(=O)Cl (stereo unspecified),inactive,inactive,,
CC(Cc1ccc(O)cc1)NCC(O)c1cc(O)cc(O)c1 (stereo unspecified),inactive,inactive,,
C/C=C/c1ccc2c(c1)OCO2,inactive,inactive,,
Clc1cccc2ccccc12,inactive,inactive,,
CC(C)(C)OOC(=O)c1ccccc1,inactive,inactive,,
C[C@H]1CCCC(=O)CCC/C=C/c2cc(O)cc(O)c2C(=O)O1,inactive,inactive,,
Oc1ccccc1Cl,inactive,inactive,,
CN(C)[C@@H]1C(=O)C(C(N)=O)=C(O)[C@@]2(O)C(=O)C3=C(O)c4c(O)cccc4[C@@](C)(O)[C@H]3C[C@@H]12,inactive,inactive,,

Compound,Potency [1],Potency [2],"viability change, negative = cytotoxic [1]","activity change, negative = cytotoxicity [2]"
CNCC(O)c1ccc(O)cc1 (stereo unspecified),inactive,inactive,,
CCOP(=S)(OCC)Oc1nc(Cl)c(Cl)cc1Cl,inactive,inactive,,
O=C(CBr)Nc1ccc(Cl)cc1C(=O)c1ccccc1F,inactive,inactive,,
CC(C)(N)Cc1ccccc1Cl,inactive,inactive,,
BrC(Br)Br,inactive,inactive,,
CNC(=O)Oc1cc(C)c(SC)c(C)c1,inactive,inactive,,
CCOC(=O)C(C)OC(=O)c1cc(Oc2ccc(C(F)(F)F)cc2Cl)ccc1[N+](=O)[O-] (stereo unspecified),inactive,inactive,,
Nc1cccc(Cl)c1,inactive,inactive,,
CCCCC1C(=O)NC(=O)N(C2CCCCC2)C1=O (stereo unspecified),inactive,inactive,,
Oc1c(Cl)c(Cl)c(Cl)c(Cl)c1Cl,inactive,inactive,,
O=C(O)C(Br)CBr (stereo unspecified),inactive,inactive,,
[CH3][Sn]([CH3])([Cl])[Cl],inactive,inactive,,
Brc1cccc(-c2ccccc2)c1,inactive,inactive,,
CCC(C)Cl (stereo unspecified),inactive,inactive,,
OCCSCSCCO,inactive,inactive,,
C=COC(C)=O,inactive,inactive,,
Clc1ccc(Cl)cc1,inactive,inactive,,
O=[N+]([O-])c1ccc2c3c(cccc13)CC2,inactive,inactive,,
CN1C(=O)NC(=O)C(C)(C2=CCCCC2)C1=O (stereo unspecified),inactive,inactive,,
[O-][Cl+3]([O-])([O-])O,inactive,inactive,,
Clc1ccccc1N1CCNCC1,inactive,inactive,,
Clc1ccccc1Cl,inactive,inactive,,
Nc1ccc(N=Nc2ccc(-c3ccc(N=Nc4c(S(=O)(=O)O)cc5cc(S(=O)(=O)O)c(N=Nc6ccccc6)c(O)c5c4N)cc3)cc2)c(N)c1,inactive,inactive,,
NC(=O)CF,inactive,inactive,,
CCC(=O)C(CC(C)N(C)C)(c1ccccc1)c1ccccc1 (stereo unspecified),inactive,inactive,,
O=C(O)CCCc1ccc(N(CCCl)CCCl)cc1,inactive,inactive,,
